Tests used:
Experiment in all cases: DAPPL (digital affinity profiling via proximity ligation, sequencing); 10 mM Tris-HCl pH 7.5, 50 mM NaCl, 1 mM DTT, 4% glycerol, room temperature, 30 min; GST-TFs on glutathione beads, 16-mer random dsDNA library, 0.1% formaldehyde crosslink after washing; high values mean tight binding
FEV = molecular target: T1, FEV (Homo sapiens, UniProt Q99581 1-238); conditions: protein: recombinant; tags: N-terminal GST; dsDNA, one strand shown
T1 sequence: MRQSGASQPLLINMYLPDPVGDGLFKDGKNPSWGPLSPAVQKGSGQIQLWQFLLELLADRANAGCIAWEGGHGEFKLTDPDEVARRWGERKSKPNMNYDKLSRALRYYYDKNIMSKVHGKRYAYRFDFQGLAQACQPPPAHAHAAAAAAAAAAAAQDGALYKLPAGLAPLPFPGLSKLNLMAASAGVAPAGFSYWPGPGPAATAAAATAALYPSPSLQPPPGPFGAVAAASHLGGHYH
Outline: (§1)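 A tag-only sample was pooled with DNA-barcoded human transcription factors that had been expressed in yeast as GST fusions and captured on glutathione beads. The pools were incubated for 30 min at room temperature with 200 nmole of a random double-stranded 16-mer DNA library in Tris/NaCl/DTT/glycerol buffer, then washed, crosslinked with 0.1% formaldehyde, proximity-ligated (BsaI/T4 ligase, 1 h, 37 °C), PCR-amplified and sequenced on an Illumina NextSeq500. Binding signal is each hexamer's read frequency for a factor divided by its frequency for the tag-only sample.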

ETV5 = ETV5 (Homo sapiens, UniProt P41161 1-510); conditions: protein: recombinant; tags: N-terminal GST; dsDNA, one strand shown
Chain of ETV5 (P41161 whole entry): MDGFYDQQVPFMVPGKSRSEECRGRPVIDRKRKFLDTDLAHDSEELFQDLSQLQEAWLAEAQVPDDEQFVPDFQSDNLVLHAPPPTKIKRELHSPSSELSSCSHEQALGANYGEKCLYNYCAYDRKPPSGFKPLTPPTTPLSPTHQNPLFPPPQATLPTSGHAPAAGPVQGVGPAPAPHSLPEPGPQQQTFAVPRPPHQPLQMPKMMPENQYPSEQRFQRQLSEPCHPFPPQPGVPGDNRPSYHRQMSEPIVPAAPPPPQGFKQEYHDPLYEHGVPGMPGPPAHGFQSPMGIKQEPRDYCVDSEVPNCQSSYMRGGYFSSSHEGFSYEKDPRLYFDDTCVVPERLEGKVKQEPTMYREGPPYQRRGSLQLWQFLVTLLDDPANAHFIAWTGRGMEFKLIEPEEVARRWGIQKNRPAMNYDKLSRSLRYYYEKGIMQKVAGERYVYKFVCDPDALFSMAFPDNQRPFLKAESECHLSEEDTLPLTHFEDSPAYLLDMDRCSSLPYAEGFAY
Outline: as §1

HSF1 = HSF1 (Homo sapiens, UniProt Q00613 1-529); conditions: protein: recombinant; tags: N-terminal GST; chain copies: 3; dsDNA, one strand shown
Chain of HSF1 (Q00613 whole entry): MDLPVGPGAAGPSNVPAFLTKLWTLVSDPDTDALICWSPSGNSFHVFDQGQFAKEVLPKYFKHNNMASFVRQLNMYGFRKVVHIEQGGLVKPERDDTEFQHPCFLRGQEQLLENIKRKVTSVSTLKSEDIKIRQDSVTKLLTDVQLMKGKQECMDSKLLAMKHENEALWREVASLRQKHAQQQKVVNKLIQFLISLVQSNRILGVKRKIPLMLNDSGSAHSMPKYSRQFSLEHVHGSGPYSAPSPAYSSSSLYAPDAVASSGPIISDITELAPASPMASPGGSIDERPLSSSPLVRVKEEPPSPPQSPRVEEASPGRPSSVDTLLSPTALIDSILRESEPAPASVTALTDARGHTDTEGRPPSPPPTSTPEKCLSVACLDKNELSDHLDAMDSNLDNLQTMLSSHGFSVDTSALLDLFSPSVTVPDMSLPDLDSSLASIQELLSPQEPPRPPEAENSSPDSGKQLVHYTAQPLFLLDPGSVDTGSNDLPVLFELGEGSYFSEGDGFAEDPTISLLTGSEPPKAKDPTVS
Outline: as §1

SPIC = molecular target: T2, SPIC (Homo sapiens, UniProt Q8N5J4 1-248); conditions: protein: recombinant; tags: N-terminal GST; dsDNA, one strand shown
T2 sequence: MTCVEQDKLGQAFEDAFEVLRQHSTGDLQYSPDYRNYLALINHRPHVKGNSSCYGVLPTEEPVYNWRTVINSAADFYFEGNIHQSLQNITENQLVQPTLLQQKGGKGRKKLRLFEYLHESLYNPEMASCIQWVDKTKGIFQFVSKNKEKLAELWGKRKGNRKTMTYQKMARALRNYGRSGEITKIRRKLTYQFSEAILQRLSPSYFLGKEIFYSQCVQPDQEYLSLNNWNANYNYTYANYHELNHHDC
Outline: as §1

ELF4 = ELF4 (Homo sapiens, UniProt Q99607 1-663); conditions: protein: recombinant; tags: N-terminal GST; dsDNA, one strand shown
Chain of ELF4 (Q99607 whole entry): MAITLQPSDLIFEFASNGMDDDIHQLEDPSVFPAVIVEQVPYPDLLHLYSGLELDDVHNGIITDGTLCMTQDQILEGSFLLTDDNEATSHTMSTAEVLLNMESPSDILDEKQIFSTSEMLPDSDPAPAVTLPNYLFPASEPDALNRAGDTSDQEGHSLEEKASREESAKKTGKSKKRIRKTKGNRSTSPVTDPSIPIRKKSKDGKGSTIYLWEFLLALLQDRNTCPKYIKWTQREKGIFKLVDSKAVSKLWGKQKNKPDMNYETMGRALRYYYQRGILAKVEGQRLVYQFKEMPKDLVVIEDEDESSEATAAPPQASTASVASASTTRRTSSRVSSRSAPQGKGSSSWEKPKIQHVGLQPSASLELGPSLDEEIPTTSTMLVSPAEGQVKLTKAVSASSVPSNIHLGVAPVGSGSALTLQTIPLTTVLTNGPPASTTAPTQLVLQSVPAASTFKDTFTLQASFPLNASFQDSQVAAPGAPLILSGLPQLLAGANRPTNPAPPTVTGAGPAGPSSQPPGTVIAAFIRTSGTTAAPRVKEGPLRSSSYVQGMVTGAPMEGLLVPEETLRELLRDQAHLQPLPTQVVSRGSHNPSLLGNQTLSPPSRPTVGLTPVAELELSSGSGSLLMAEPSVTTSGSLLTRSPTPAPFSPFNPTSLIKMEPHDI
Outline: as §1

ELK4 = molecular target: T3, ELK4 (Homo sapiens, UniProt P28324-2 1-405); conditions: protein: recombinant; tags: N-terminal GST; dsDNA, one strand shown
T3 sequence: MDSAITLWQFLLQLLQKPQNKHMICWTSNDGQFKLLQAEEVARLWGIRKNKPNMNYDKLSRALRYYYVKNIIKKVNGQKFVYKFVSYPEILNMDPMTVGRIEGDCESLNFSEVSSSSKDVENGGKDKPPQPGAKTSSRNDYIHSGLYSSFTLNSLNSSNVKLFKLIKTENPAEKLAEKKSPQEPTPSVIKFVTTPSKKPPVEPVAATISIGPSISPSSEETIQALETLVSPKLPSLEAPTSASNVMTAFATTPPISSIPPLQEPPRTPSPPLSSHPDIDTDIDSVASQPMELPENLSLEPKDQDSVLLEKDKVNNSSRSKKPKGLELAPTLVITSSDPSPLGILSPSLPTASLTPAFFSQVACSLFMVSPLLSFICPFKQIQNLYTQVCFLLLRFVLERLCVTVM
Outline: as §1

ETV2 = molecular target: T4, ETV2 (Homo sapiens, UniProt O00321 1-342); conditions: protein: recombinant; tags: N-terminal GST; dsDNA, one strand shown
T4 sequence: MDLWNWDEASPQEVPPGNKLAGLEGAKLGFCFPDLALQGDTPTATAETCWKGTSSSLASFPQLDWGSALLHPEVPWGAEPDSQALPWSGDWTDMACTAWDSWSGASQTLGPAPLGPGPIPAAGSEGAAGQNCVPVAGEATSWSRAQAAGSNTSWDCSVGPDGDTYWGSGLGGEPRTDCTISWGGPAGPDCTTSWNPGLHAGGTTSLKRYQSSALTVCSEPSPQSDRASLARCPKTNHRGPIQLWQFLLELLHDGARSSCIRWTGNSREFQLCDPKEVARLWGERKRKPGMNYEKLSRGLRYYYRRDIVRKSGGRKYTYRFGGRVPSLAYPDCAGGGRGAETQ
Outline: as §1

ELF3 = molecular target: T5, ELF3 (Homo sapiens, UniProt P78545 1-371); conditions: protein: recombinant; tags: N-terminal GST; dsDNA, one strand shown
T5 sequence: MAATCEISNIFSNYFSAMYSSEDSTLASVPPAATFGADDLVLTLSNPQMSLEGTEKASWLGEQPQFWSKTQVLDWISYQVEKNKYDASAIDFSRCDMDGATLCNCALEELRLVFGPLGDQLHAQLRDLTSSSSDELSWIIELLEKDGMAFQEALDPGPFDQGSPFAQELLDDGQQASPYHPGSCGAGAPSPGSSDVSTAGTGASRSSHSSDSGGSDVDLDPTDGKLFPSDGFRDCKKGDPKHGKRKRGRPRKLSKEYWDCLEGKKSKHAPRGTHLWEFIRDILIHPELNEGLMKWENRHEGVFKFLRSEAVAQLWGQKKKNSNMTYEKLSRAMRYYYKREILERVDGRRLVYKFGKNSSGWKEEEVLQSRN
Outline: as §1

CRX = CRX (Homo sapiens, UniProt O43186 1-299); conditions: protein: recombinant; tags: N-terminal GST; dsDNA, one strand shown
Chain of CRX (O43186 whole entry): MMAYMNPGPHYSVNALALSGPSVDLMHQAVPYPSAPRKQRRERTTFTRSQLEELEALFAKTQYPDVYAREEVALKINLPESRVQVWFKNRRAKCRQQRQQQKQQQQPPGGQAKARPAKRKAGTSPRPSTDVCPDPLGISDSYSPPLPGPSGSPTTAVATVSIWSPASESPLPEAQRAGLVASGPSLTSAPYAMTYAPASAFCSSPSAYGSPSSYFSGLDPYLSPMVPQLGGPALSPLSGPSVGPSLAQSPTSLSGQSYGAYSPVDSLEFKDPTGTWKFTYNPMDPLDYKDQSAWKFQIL
Outline: as §1

ETV1 = ETV1 (Homo sapiens, UniProt P50549 1-477); conditions: protein: recombinant; tags: N-terminal GST; dsDNA, one strand shown
Chain of ETV1 (P50549 whole entry): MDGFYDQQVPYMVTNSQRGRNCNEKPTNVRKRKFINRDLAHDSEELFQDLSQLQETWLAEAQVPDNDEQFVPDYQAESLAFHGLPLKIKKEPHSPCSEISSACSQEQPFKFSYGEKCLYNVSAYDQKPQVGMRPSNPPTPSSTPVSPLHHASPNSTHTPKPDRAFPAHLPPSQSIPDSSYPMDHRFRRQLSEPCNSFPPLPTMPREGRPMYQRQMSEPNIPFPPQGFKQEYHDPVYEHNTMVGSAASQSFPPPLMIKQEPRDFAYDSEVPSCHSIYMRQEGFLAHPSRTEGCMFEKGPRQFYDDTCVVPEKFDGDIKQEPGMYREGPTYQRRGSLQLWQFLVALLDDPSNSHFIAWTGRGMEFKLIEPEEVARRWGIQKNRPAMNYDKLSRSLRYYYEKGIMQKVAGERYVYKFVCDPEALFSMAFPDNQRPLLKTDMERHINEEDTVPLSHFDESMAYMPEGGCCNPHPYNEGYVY
Outline: as §1

| Sequence | binding signal (FEV) | binding signal (ETV5) | binding signal (HSF1) | binding signal (SPIC) | binding signal (ELF4) | binding signal (ELK4) | binding signal (ETV2) | binding signal (ELF3) | binding signal (CRX) | binding signal (ETV1) |
| --- | --- | --- | --- | --- | --- | --- | --- | --- | --- | --- |
| ATATAT | 1.41 fold enrichment (6-mer frequency, TF over GST control) | 1.42 fold enrichment (6-mer frequency, TF over GST control) | 1.31 fold enrichment (6-mer frequency, TF over GST control) | 1.51 fold enrichment (6-mer frequency, TF over GST control) | 1.38 fold enrichment (6-mer frequency, TF over GST control) | 1.55 fold enrichment (6-mer frequency, TF over GST control) | 1.31 fold enrichment (6-mer frequency, TF over GST control) | 1.64 fold enrichment (6-mer frequency, TF over GST control) | 1.46 fold enrichment (6-mer frequency, TF over GST control) | 1.33 fold enrichment (6-mer frequency, TF over GST control) |
| ACCGAA | 1.05 fold enrichment (6-mer frequency, TF over GST control) | 1.06 fold enrichment (6-mer frequency, TF over GST control) | 1.25 fold enrichment (6-mer frequency, TF over GST control) | 1.12 fold enrichment (6-mer frequency, TF over GST control) | 1.03 fold enrichment (6-mer frequency, TF over GST control) | 1.06 fold enrichment (6-mer frequency, TF over GST control) | 1.19 fold enrichment (6-mer frequency, TF over GST control) | 1.11 fold enrichment (6-mer frequency, TF over GST control) | 1.08 fold enrichment (6-mer frequency, TF over GST control) | 1.05 fold enrichment (6-mer frequency, TF over GST control) |
| TTAGTA | 1.05 fold enrichment (6-mer frequency, TF over GST control) | 1.15 fold enrichment (6-mer frequency, TF over GST control) | 1.68 fold enrichment (6-mer frequency, TF over GST control) | 1.16 fold enrichment (6-mer frequency, TF over GST control) | 1.1 fold enrichment (6-mer frequency, TF over GST control) | 1.12 fold enrichment (6-mer frequency, TF over GST control) | 1.22 fold enrichment (6-mer frequency, TF over GST control) | 1.15 fold enrichment (6-mer frequency, TF over GST control) | 2.39 fold enrichment (6-mer frequency, TF over GST control) | 1.11 fold enrichment (6-mer frequency, TF over GST control) |
| AAGAAG |  | 1.08 fold enrichment (6-mer frequency, TF over GST control) | 1.44 fold enrichment (6-mer frequency, TF over GST control) | 1.23 fold enrichment (6-mer frequency, TF over GST control) | 1.06 fold enrichment (6-mer frequency, TF over GST control) | 1.18 fold enrichment (6-mer frequency, TF over GST control) | 1.19 fold enrichment (6-mer frequency, TF over GST control) | 1.26 fold enrichment (6-mer frequency, TF over GST control) | 1.21 fold enrichment (6-mer frequency, TF over GST control) | 1.1 fold enrichment (6-mer frequency, TF over GST control) |
| TAGAAG |  | 1.08 fold enrichment (6-mer frequency, TF over GST control) | 2.77 fold enrichment (6-mer frequency, TF over GST control) | 1.31 fold enrichment (6-mer frequency, TF over GST control) | 1.19 fold enrichment (6-mer frequency, TF over GST control) | 1.16 fold enrichment (6-mer frequency, TF over GST control) | 1.18 fold enrichment (6-mer frequency, TF over GST control) | 1.18 fold enrichment (6-mer frequency, TF over GST control) | 1.72 fold enrichment (6-mer frequency, TF over GST control) | 1.06 fold enrichment (6-mer frequency, TF over GST control) |
| TAGGTT |  | 1.13 fold enrichment (6-mer frequency, TF over GST control) | 1.18 fold enrichment (6-mer frequency, TF over GST control) | 1.16 fold enrichment (6-mer frequency, TF over GST control) | 1.09 fold enrichment (6-mer frequency, TF over GST control) | 1.12 fold enrichment (6-mer frequency, TF over GST control) | 1.33 fold enrichment (6-mer frequency, TF over GST control) | 1.14 fold enrichment (6-mer frequency, TF over GST control) | 1.25 fold enrichment (6-mer frequency, TF over GST control) | 1.13 fold enrichment (6-mer frequency, TF over GST control) |
| CGAAGC | 1.23 fold enrichment (6-mer frequency, TF over GST control) | 1.31 fold enrichment (6-mer frequency, TF over GST control) | 1.64 fold enrichment (6-mer frequency, TF over GST control) | 1.46 fold enrichment (6-mer frequency, TF over GST control) | 1.44 fold enrichment (6-mer frequency, TF over GST control) | 1.48 fold enrichment (6-mer frequency, TF over GST control) | 1.3 fold enrichment (6-mer frequency, TF over GST control) | 1.23 fold enrichment (6-mer frequency, TF over GST control) | 1.19 fold enrichment (6-mer frequency, TF over GST control) | 1.29 fold enrichment (6-mer frequency, TF over GST control) |
| ATCCGA | 1.29 fold enrichment (6-mer frequency, TF over GST control) | 1.2 fold enrichment (6-mer frequency, TF over GST control) | 1.56 fold enrichment (6-mer frequency, TF over GST control) | 1.31 fold enrichment (6-mer frequency, TF over GST control) | 1.13 fold enrichment (6-mer frequency, TF over GST control) | 1.18 fold enrichment (6-mer frequency, TF over GST control) | 1.24 fold enrichment (6-mer frequency, TF over GST control) | 1.09 fold enrichment (6-mer frequency, TF over GST control) | 2.02 fold enrichment (6-mer frequency, TF over GST control) | 1.17 fold enrichment (6-mer frequency, TF over GST control) |
